This is part of a sample that, as a whole, favours compounds with a hit. Of some 79,000 tested, about 15% had one in any assay. Calls of active or inactive are those of the source. No stated cut-off is given here; in the data, active means growth inhibition above about 70%; inactive means the rest.
Legend:
[1] = NCI Yeast Anticancer Drug Screen. Data for the rad50 strain (AID 155);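 further: 0% = growth of vehicle-only cultures of the same strain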; settings: S. cerevisiae rad50 strain growth inhibition, stronger effect = higher value
Method in brief: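 Relative growth inhibition (compound vs vehicle) was measured in yeast with a defined repair-gene alteration.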

[2] = NCI Yeast Anticancer Drug Screen. Data for the mec2-1 strain (AID 157); settings: S. cerevisiae mec2-1 strain, stronger effect = higher value
Method in brief: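 Mutant yeast (mec2-1) grown with compound; growth inhibition relative to vehicle control reported.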

[3] = NCI Yeast Anticancer Drug Screen. Data for the sgs1 mgt1 strain (AID 161);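 further: 0% = growth of cultures given vehicle only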; settings: S. cerevisiae sgs1 mgt1 strain, stronger effect = higher value
Method in brief: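 Percent growth inhibition was derived by comparing compound-exposed mutant yeast with vehicle-exposed cultures. The strain carries alterations in DNA damage repair.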

[4] = NCI Yeast Anticancer Drug Screen. Data for the cln2 rad14 strain (AID 165);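 further: 0% = growth equal to vehicle treated cultures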; settings: S. cerevisiae cln2 rad14 strain, stronger effect = higher value
Method in brief: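 Readout is yeast growth inhibition versus vehicle-treated controls, using a strain with cln2 and rad14 alterations exposed to compound.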

[5] = NCI Yeast Anticancer Drug Screen. Data for the bub3 strain (AID 167); settings: S. cerevisiae bub3 mutant strain, stronger effect = higher value
Method in brief: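 Screening used yeast with an engineered genetic alteration affecting cell cycle control. Compound-exposed cultures were compared with vehicle cultures, and reduced growth was taken as inhibition.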

[6] = NCI Yeast Anticancer Drug Screen. Data for the mlh1 rad18 strain (AID 175); settings: S. cerevisiae mlh1 rad18 strain growth inhibition, stronger effect = higher value
Method in brief: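 Genetically defined yeast (DNA repair-deficient) exposed to compounds; growth inhibition determined relative to vehicle.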

[7] = at 5.0 µM (retest, dose inferred, filed as 0.5)
[8] = at 50.0 µM (retest, dose inferred, filed as 5.0)

Measured: growth inhibition

CCNC(=S)NC1CCCCCCCCCCC1
active: [1]; [7] 99% | [1]; [8] 100% | [1]; at 50.0 µM 87.8% | [2]; [7] 99% | [2]; [8] 99% | [2]; at 50.0 µM 75.3% | [3]; [8] 88% | [3]; at 50.0 µM 87.2% | [5]; [8] 81% | [5]; at 50.0 µM 82.9% | [6]; [7] 100% | [6]; [8] 100%
inactive: [3]; [7] 26% | [4]; [7] 51% | [4]; [8] 59% | [4]; at 50.0 µM 20.8% | [5]; [7] 40% | [6]; at 50.0 µM 69.2%

COc1cccc2c1C(=O)c1c(O)c3c(c(O)c1C2=O)C[C@@](O)(/C(C)=N\NC(N)=O)C[C@@H]3OC1CC(N)C(O)C(C)O1 (stereo not given in full)
inactive: [1]; [7] 30% | [2]; [7] 52% | [2]; [8] 34% | [2]; at 50.0 µM 43.8% | [3]; [7] 6% | [3]; [8] 30% | [3]; at 50.0 µM 36.9% | [4]; [7] 7% | [4]; [8] 30% | [4]; at 50.0 µM 1.5% | [5]; [7] 6% | [5]; [8] 45% | [5]; at 50.0 µM 35.6% | [6]; [7] 8% | [6]; [8] 7% | [6]; at 50.0 µM 57%
active: [1]; [8] 83% | [1]; at 50.0 µM 88.8%

CC(C)CN(CC(C)C)CN1C(=O)/C(=C/c2ccc([N+](=O)[O-])cc2)SC1=S
inactive: [1]; [7] 16% | [1]; [8] 53% | [1]; at 50.0 µM 63.2% | [2]; [7] 8% | [2]; [8] 61% | [2]; at 50.0 µM 40.3% | [3]; [7] 11% | [3]; [8] 59% | [3]; at 50.0 µM 67.7% | [4]; [7] 37% | [4]; [8] 44% | [4]; at 50.0 µM 46.9% | [5]; [7] 4% | [5]; [8] 37% | [5]; at 50.0 µM 41.2% | [6]; [7] 26% | [6]; [8] 66%
active: [6]; at 50.0 µM 71.2%

O=S(=O)(Nc1ccccc1-c1ccc(Cl)cc1)c1ccccc1
inactive: [1]; [7] -6% | [1]; [8] 14% | [2]; [7] -8% | [2]; [8] 8% | [2]; at 50.0 µM 52.9% | [3]; [7] -7% | [3]; [8] -56% | [4]; [7] -12% | [5]; [7] 2% | [5]; at 50.0 µM 54.9% | [6]; [7] -8% | [6]; [8] 57%
active: [1]; at 50.0 µM 98.9% | [3]; at 50.0 µM 97.5% | [4]; [8] 95% | [4]; at 50.0 µM 98% | [5]; [8] 91% | [6]; at 50.0 µM 73.7%

CC1=CC(C2/C(=N/O)C=C(C)CC2(C)C)C(O)C(C)(C)C1 (stereo not given)
inactive: [1]; [7] 7% | [2]; [7] -18% | [3]; [7] -4% | [4]; [7] -1% | [5]; [7] -23% | [6]; [7] -3%
active: [1]; [8] 95% | [1]; at 50.0 µM 99.2% | [2]; [8] 99% | [2]; at 50.0 µM 98.2% | [3]; [8] 96% | [3]; at 50.0 µM 98.8% | [4]; [8] 97% | [4]; at 50.0 µM 97.8% | [5]; [8] 92% | [5]; at 50.0 µM 98.2% | [6]; [8] 98% | [6]; at 50.0 µM 98.7%

CC(/C=C/c1cccc(C)c1)=N\NC(N)=S
inactive: [1]; [7] 14% | [1]; [8] 41% | [1]; at 50.0 µM 30.4% | [2]; [7] 12% | [2]; [8] 38% | [2]; at 50.0 µM 53.4% | [3]; [7] 16% | [3]; [8] 34% | [4]; [7] 1% | [4]; [8] 11% | [4]; at 50.0 µM 38.6% | [5]; [7] 20% | [5]; [8] 26% | [6]; [7] 23% | [6]; [8] 38%
active: [3]; at 50.0 µM 86.2% | [5]; at 50.0 µM 81.1% | [6]; at 50.0 µM 80.5%

CC1SC(c2ccc(Cl)cc2)N2C(=O)C(C)SC(c3ccc(Cl)cc3)N2C1=O (stereo not given)
active: [1]; [7] 84% | [1]; [8] 91% | [1]; at 50.0 µM 71% | [2]; [8] 91% | [3]; [7] 85% | [3]; [8] 95% | [4]; [7] 84% | [4]; [8] 93% | [5]; [7] 79% | [5]; [8] 94% | [6]; [7] 74% | [6]; [8] 90%
inactive: [2]; [7] 53% | [2]; at 50.0 µM 27.1% | [3]; at 50.0 µM 30.9% | [4]; at 50.0 µM 52.6% | [5]; at 50.0 µM 26.1% | [6]; at 50.0 µM 60%

CC(C)(C)C(NO)C(O)N1CCCCC1 (stereo not given)
inactive: [1]; [7] -155% | [1]; [8] -141% | [1]; at 50.0 µM 20.2% | [2]; [7] -53% | [2]; [8] -52% | [2]; at 50.0 µM 6.25% | [3]; [7] -59% | [3]; [8] -63% | [3]; at 50.0 µM 17.1% | [4]; [7] -63% | [4]; [8] -57% | [4]; at 50.0 µM 50% | [5]; [7] -69% | [5]; [8] -73% | [5]; at 50.0 µM -4% | [6]; [7] -118% | [6]; [8] -105% | [6]; at 50.0 µM 12.4%

O=[N+]([O-])c1cc(C(F)(F)F)ccc1SSc1ccc(C(F)(F)F)cc1[N+](=O)[O-]
inactive: [1]; [7] 45% | [1]; at 50.0 µM 60.9% | [2]; [7] 39% | [2]; at 50.0 µM 50% | [3]; [7] 42% | [3]; at 50.0 µM 68.5% | [4]; [7] 42% | [4]; [8] 64% | [4]; at 50.0 µM 54.7% | [5]; [7] 42% | [5]; at 50.0 µM 66.7% | [6]; [7] 59% | [6]; at 50.0 µM 58.4%
active: [1]; [8] 86% | [2]; [8] 88% | [3]; [8] 93% | [5]; [8] 92% | [6]; [8] 88%

O=C(Nn1c(-c2ccccc2)nc2ccccc2c1=O)c1ccccc1O
inactive: [1]; [7] -4% | [1]; [8] 49% | [2]; [7] -14% | [2]; [8] 51% | [2]; at 50.0 µM 64.2% | [3]; [7] 3% | [3]; [8] 59% | [4]; [7] 9% | [4]; [8] 59% | [5]; [7] -11% | [6]; [7] -1% | [6]; at 50.0 µM 69.8%
active: [1]; at 50.0 µM 73.4% | [3]; at 50.0 µM 79.5% | [4]; at 50.0 µM 77.8% | [5]; [8] 80% | [5]; at 50.0 µM 78.2% | [6]; [8] 79%

Reference: PubChem BioAssay (NCI)
